Assay outcomes as filed in PubChem BioAssay.
TbREL1 primary = TbREL1 inhibition, primary screen. 89,000 tested, 0.49% active. inhibition, % at 9.66 µM. TbREL1 RNA ligation, FRET fluorescence. AID 1117264. P86926;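 active = inhibition above the mean inhibition across all screened compounds plus 3 SD, cut at about 11% in these data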;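 note: 0% = plate median of test wells and 100% = NSC42067 control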
Target sequence (P86926 whole entry, looked up): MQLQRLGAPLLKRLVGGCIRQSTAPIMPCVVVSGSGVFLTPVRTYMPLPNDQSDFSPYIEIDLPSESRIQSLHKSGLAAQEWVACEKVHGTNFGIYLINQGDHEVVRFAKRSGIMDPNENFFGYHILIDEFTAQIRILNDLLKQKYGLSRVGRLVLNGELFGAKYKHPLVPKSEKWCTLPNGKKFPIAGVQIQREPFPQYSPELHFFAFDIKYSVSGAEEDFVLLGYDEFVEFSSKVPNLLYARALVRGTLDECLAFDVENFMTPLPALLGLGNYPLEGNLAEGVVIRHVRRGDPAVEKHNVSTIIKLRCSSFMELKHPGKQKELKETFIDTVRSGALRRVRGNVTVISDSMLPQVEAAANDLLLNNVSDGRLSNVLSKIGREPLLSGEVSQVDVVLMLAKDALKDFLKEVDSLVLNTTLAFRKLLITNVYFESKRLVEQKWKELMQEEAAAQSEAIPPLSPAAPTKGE
TbREL1 confirm = TbREL1 inhibition, confirmation | AID 1117282 | 390 tested, 37% active | shares compounds with TbREL1 primary | TbREL1 RNA ligation, FRET fluorescence | inhibition, % at 9.66 µM;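 active = mean inhibition across replicates above a set limit taken from the earlier primary screen, cut at about 11% in these data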;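 note: 0% = REL1 with substrate and DMSO and 100% = REL1 plus control inhibitor NSC42067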
Active calls of the source: *. The sample as a whole holds a higher share of hits than the screen did.

SMILES	TbREL1 primary	others
O=C(CSc1nnc(-c2ccccc2)n1-c1ccc(Cl)cc1)Nc1cccc2ccccc12	1.1
CS(=O)(=O)N1c2ccccc2C[C@H]1Cc1cc2ccccc2o1	12.2*	TbREL1 confirm=-0.6
COc1cccc(/C=C/C(=O)OCC(=O)c2ccc3c(c2)NC(=O)CO3)c1OC	-0.4
CC(C)(C)Sc1ccc(N)nc1	38.9*	TbREL1 confirm=4.6
O=C(Nc1ccc(F)cc1)OCc1cn(Cc2ccc(F)cc2)nn1	-3.5
COC(=O)C1=C(C)N(Cc2ccccc2)C(=NCC(C)C)N[C@H]1c1cccc(F)c1	6.0
Cc1ccccc1NC(=S)N(CCN(C)C)C(C)c1cccnc1 (stereo not given)	-5.9
CC(=O)OCCC(CC(C)C)NC(=O)[C@H](CC(C)C)NC(=O)OCc1ccccc1 (stereo not given in full)	-1.7
Cc1nc(S/C(=C/c2ccc(-c3ccc(C(=O)O)cc3)o2)C(=O)O)n[nH]1	20.8*	TbREL1 confirm=16.9*
COCC(=O)N1CCC(C(=O)NC2CCCc3ccccc32)CC1 (stereo not given)	0.8
COc1cccc(CNS(=O)(=O)c2cc3c(cc2Br)CC(C)N3C(C)=O)c1 (stereo not given)	-1.4
CCC(C)NC(=O)C1CCN(S(=O)(=O)c2ccc3[nH]c(=O)oc3c2)CC1 (stereo not given)	12.0*	TbREL1 confirm=24.8*
CC(=O)N1CCN(c2nc(-c3ccco3)c3c(c2C#N)CC(C)(C)SC3)CC1	-2.4
NC(Cc1ccc(C(F)(F)F)cc1)c1csc(Nc2nncc3ccccc23)n1 (stereo not given)	9.8
O=C(NCCNC(=O)c1ccccn1)c1ccc(Cl)cc1	2.9
COC(=O)[C@]12C[C@H](CC(=O)NCc3cccs3)C(=O)N(Cc3cccc4ccccc34)C1=C[C@H](C(C)(C)C)O[C@@H]2C	-0.7
COC(=O)c1ccc(Cn2ccc3ccc(-c4ccc5ccn(C(=O)C6CCCCC6)c5c4)cc32)cc1	3.6
COc1cc(Br)cc2cc(C(=O)N3CCN(c4ccccn4)CC3)c(=O)oc12	1.2
Cc1cccc(C(=O)N[C@H]2CC[C@@]34CCCN3C(=O)CCC[C@H]4[C@H]2C)c1	4.5
COC(=O)C1=C(C)N(Cc2ccc(C(F)(F)F)cc2)C(=NCC2CC2)NC1c1ccccc1C(F)(F)F (stereo not given)	14.4*	TbREL1 confirm=15.9*
O=C(N[C@H](Cc1ccccc1)C(=O)NCC1CCCO1)[C@H]1O[C@@H](n2ccc(=O)[nH]c2=O)[C@H](O)[C@@H]1O (stereo not given in full)	-0.7
CNc1nc(NCc2ccccc2)c2sccc2n1	5.2
O=[N+]([O-])c1ccccc1S(=O)(=O)N1CCN(C2CCCC2)CC1	11.3*	TbREL1 confirm=3.6
CN1CCN(C(=S)Nc2ccc([N+](=O)[O-])cc2)CC1	-1.5
Cc1nc2ccc(NS(=O)(=O)c3ccc(F)cc3F)cc2s1	2.2
SMILES	TbREL1 primary	others
C=CCn1c(SCC(=O)Nc2ccccc2OCC)nnc1-c1ccc(C(C)(C)C)cc1	-2.5
COC(=O)[C@]12C[C@H](CC(=O)NCC3CCCCC3)C(=O)N(Cc3ccc(Cl)cc3Cl)C1=C[C@H](C1CCCC1)O[C@@H]2C	4.3
COC(=O)C1=C(C)N(Cc2ccccc2C(F)(F)F)C(=NCc2ccccc2)NC1c1ccc(Cl)cc1 (stereo not given)	14.2*	TbREL1 confirm=15.6*
COc1ccc(C(C)=O)cc1CC1(C)C(=O)Nc2ccc(-c3cccc(C(F)(F)F)c3)cc21 (stereo not given)	1.5
CCOC(=O)Cn1c(=NC(=O)CC)sc2c(C)cc(C)cc21	-1.5
Cc1sc2nc(COC(=O)CNC(=O)c3cc(F)ccc3F)[nH]c(=O)c2c1C	1.7
COC(=O)[C@]12C[C@H](CC(=O)NCc3cccs3)C(=O)N(Cc3ccc(Cl)cc3Cl)C1=C[C@H](C1CCCC1)O[C@@H]2C	5.2
O=C(Nc1ccc(F)cc1)OCCN1CCN(Cc2ccccc2)CCC1=O	-2.8
COc1ccc(NC(=O)CSc2nc(C)c3c(c2C#N)CCCC3)cc1	-2.4
O=C(NNS(=O)(=O)c1ccc(F)cc1F)C1Cc2c(ccc3ccccc23)O1 (stereo not given)	3.0
O=C(CSc1nnc(Cc2cccs2)n1-c1ccccc1)Nc1ccccc1-c1ccccc1	-4.6
CCOC(=O)N1CCN(C(=O)CSc2cc(C)nc3c(-c4ccccc4OC)c(C)nn23)CC1	13.5*	TbREL1 confirm=2.1
CC(C)CN1C(=O)C[C@@]2(C(=O)N(C)c3ccc(NC(=O)C(F)(F)F)cc32)C1c1ccccc1 (stereo not given in full)	-2.9
CCn1c(SCc2ccc(C(C)(C)C)cc2)nnc1-c1ccc(C(C)(C)C)cc1	-0.3
O=C(NC1CCCCC1)c1ccc([N+](=O)[O-])cc1	0.8
O=C(CNc1ccc2ccccc2c1)N/N=C/c1ccccn1	-7.4
COc1ccc(-c2noc(CNC(=O)c3ccoc3C)n2)cc1	14.8*	TbREL1 confirm=1.8
CCN1CCN(CCOCCOc2ccccc2)CC1	3.5
Clc1ccc(OCCCNCc2ccccc2)c(Br)c1	1.9
COc1cc(N/C(=C\C(=O)c2ccccc2)c2ccccc2)ccc1Cl	4.5
COc1ccccc1-c1c(C)nn2c(N3CCC(C)CC3)cc(C)nc12	-0.9
C=CCNC(=O)CN(C(=O)Cc1cccc(OC(F)(F)F)c1)c1cccc(Br)c1	-0.6
CC(C)c1nnc(NC(=O)CCC(=O)NCc2ccc3c(c2)OCO3)s1	17.6*	TbREL1 confirm=4.5
C/C(=N\NC(=O)C1CC1)c1ccc(C)c(C)c1	-1.9
CCCCN1CCS(=O)(=O)N(Cc2cn(Cc3ccccc3Br)nn2)C(C(=O)OC)C1 (stereo not given)	-1.3
SMILES	TbREL1 primary	others
Cc1oc2c(c1C(=O)c1ccccc1)C(=O)C(=O)c1ccccc1-2	29.2*	TbREL1 confirm=65.7*
Oc1ccc(Nc2ccccc2F)c2cccnc12	17.4*	TbREL1 confirm=-9.4
O=[N+]([O-])c1ccc(CN2CCOCCOCCN(Cc3ccc([N+](=O)[O-])cc3Cl)CCOCC2)c(Cl)c1	-1.1
Cc1ccc(-n2c(SCC(=O)c3ccc4c(c3)OCO4)nc3ccccc3c2=O)cc1	2.1
CCCc1nc2c(=O)n(C)c(=O)nc-2n(C)n1	61.4*	TbREL1 confirm=85.6*
COc1ccc(C2C(C(=O)Nc3cc(Cl)ccc3F)CCC(=O)N2c2ccc(OC)cc2)cc1 (stereo not given)	0.4
COC(=O)[C@]12CCCCC=C1N(Cc1ccc(OC)cc1)C(=O)[C@@H]2CC(=O)N1CCN(C(=O)c2ccco2)CC1	-5.4
O=C(CSc1nnc(-c2ccco2)n1-c1ccc(Cl)cc1)Nc1cccc2ccccc12	7.4
COc1ccc(C2Nc3ccccc3C(=O)N2Cc2ccccc2)cc1COc1ccc(NC(C)=O)cc1 (stereo not given)	-1.0
Cc1n[nH]c(C)c1S(=O)(=O)NCCc1c[nH]c2ccccc12	0.9
COc1ccccc1CNC(=O)CCC(=O)Nc1nnc(C(C)C)s1	-2.1
CCOc1ccc(-n2c(SCC(=O)Nc3cccc4ccccc34)nnc2-c2cccs2)cc1	3.6
O=C(O)COCc1nc2ccccc2s1	11.9*	TbREL1 confirm=7.3
CCC[C@H]1[C@@H](NC(=O)C2CCOC2)CC[C@@]23CCCN2C(=O)CCC[C@@H]13 (stereo not given in full)	-2.9
CCC(C)N(C(=O)c1ccc(CNC(=O)c2cccc(Br)c2)cc1)C(C)CC (stereo not given)	-3.4
COC(=O)[C@]12CCCCC=C1N(Cc1ccc(OC)cc1)C(=O)[C@@H]2CC(=O)N1CCOCC1	-3.2
